# Screening data from PubChem BioAssay.
# SARS PLP yeast – qHTS of Yeast-based Assay for SARS-CoV PLP | 330,000 tested, 0.19% active | AID 485353, 2010 | S. cerevisiae expressing SARS-CoV PLpro, growth rescue | Potency, µM (titrated, usually from 32.9 µM), for inactives: at the highest dose activity, positive = growth rescue, usual class: activators; calls by dose curve; further: potency means the concentration at half of the fitted maximal effect; 0% is about no effect; nearly all actives have a fitted effect of over 55% in size
# Pf growth 48h – Primary qHTS for delayed death inhibitors of the malarial parasite plastid, 48 hour incubation; P. falciparum luciferase growth in erythrocytes, 48 h; Potency, µM (series often up to 28.7 µM), inactives show at the top dose activity change, negative = inhibition, usual class: inhibitors; 310,000 tested, 5.9% active; further: potency means the concentration at half of the fitted maximal effect; on the % scale 0 is the no-effect control and ±100 the full control effect
#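 Luciferase-expressing parasites in RBCs, 2% Hct / 0.1% parasitemia final; RPMI 1640 + 0.5% Albumax; 37 C, 5% CO2, one generation; luminescence read-out, lower signal = inhibition.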
# Pf growth 96h – Primary qHTS for delayed death inhibitors of the malarial parasite plastid, 96 hour incubation; Potency, µM (titrated, usually from 28.7 µM), for the others: at the top dose activity change, negative = inhibition, actives largely listed as inhibitors; 320,000 tested, 6.9% active; P. falciparum luciferase reporter growth, 96 h; further: potency means the concentration at half of the fitted maximal effect; on the % scale 0 is the no-effect control and ±100 the full control effect
#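 Readout is luminescence from an integrated firefly luciferase in P. falciparum. Red cells, 2% hematocrit and 0.05% parasitemia final, were cultured with compound through two parasite generations (96 hours) at 37 C, 5% CO2.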
# Sm TGR block – qHTS Assay for the Inhibitors of Schistosoma Mansoni Peroxiredoxins; Schistosoma mansoni thioredoxin glutathione reductase (TGR), Q962Y6; purified TGR, DTNB reduction, TNB absorbance 405 nm; Potency, µM (highest dose often 114 µM), for the others: at the top dose activity change, negative = inhibition, actives largely listed as inhibitors; 360,000 tested, 3% active; further: potency means the concentration at half of the fitted maximal effect; on the % scale 0 is the no-effect control and ±100 the full control effect; nearly all actives have a fitted effect of over 60% in size
#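 First, TGR (20 nM dispensed) and NADPH were mixed with compound. Second, a 15 min room-temperature incubation followed. Third, further NADPH and then DTNB were added to start the reaction. Finally, TNB absorbance was monitored kinetically.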
# HCV inhibitor – qHTS Assay for Inhibitors of Hepatitis C Virus (HCV); Huh7.5.1 HCVcc-Cre infection, luciferase reporter, 44 h; Potency, µM (highest dose often 41.8 µM), for inactives: at the top dose activity change, negative = inhibition, usual class: inhibitors; 340,000 tested, 3.4% active; further: potency means the concentration at half of the fitted maximal effect; on the % scale 0 is the no-effect control and ±100 the full control effect
#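 Compounds are dispensed onto cells plated 4 h earlier at 1,000 per well, with HCVcc-Cre virus (about 0.5 moi) added next. Following 44 h of culture, luminescent signal is measured for 15 sec after 15 min with substrate at room temperature.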
# HCMV inh – qHTS Assay for inhibitors of the human cytomegalovirus (HCMV); activity change, negative = inhibition, % at 57.5 µM; AID 1259415, 2018; 410,000 tested, 4.5% active; HFF cells, HCMV-luciferase reporter, 72 h; stronger effect = lower value; in the data active means activity change below about -60%; inconclusive means no clear call, values can overlap the other calls; inactive means above about -39%; further: on the % scale 0 is the no-effect control and ±100 the full control effect
#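 Compounds were evaluated in HFFs infected with an HCMV luciferase reporter virus (MOI 1 PFU/cell). Luciferase in lysates collected 72 h post infection served as the replication measure.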
# * hit, by the source's call; ? = inconclusive; . = not tested or not shown; [ ] = remark or other dose. A selection: hits, their analogues and other compounds. The true share with any hit is near 15%. Unless noted, the call rests on the fitted dose curve; in most records, active means well fitted curve in the direction sought with a large enough effect; inconclusive means small, poorly fitted or top-dose-only effect, or another doubt; inactive means no such curve, though single readings can be large; an effect the other way counts as inactive or inconclusive.
SMILES,SARS PLP yeast,Pf growth 48h,Pf growth 96h,Sm TGR block,HCV inhibitor,HCMV inh
O=C(NCCCN1CCCC1=O)c1cccc(C(F)(F)F)c1,0%,3%,8.3µM*,?,7%,32
Cc1cccc(N=c2oc3cc(O)ccc3cc2C(N)=O)c1,-15%,23%,2%,-2%,?,-61*
Cc1nn(C)c(C)c1NC(=O)CC12CC3CC(CC(C3)C1)C2,0%,36%,33%,1%,-9%,-19
O=C(NCc1ccco1)C(c1ccc(F)cc1)N(CC1CCCO1)C(=O)Cn1nnc2ccccc21 (centres undefined),5%,0%,12%,6%,2%,85
Cc1ccc(S(=O)(=O)N2CN(Cc3ccco3)c3nc4ccccc4nc32)cc1,-11%,?,?,22µM*,?,?
O=C(NCC1CCOCC1)c1cc(COc2cccc(C(F)(F)F)c2)on1,-3%,18%,-3%,-21%,?,-33
O=C(CCn1c(=O)[nH]c2ccsc2c1=O)N1CCN(c2cccc(Cl)c2)CC1,-5%,?,13%,1%,-13%,7
Cc1ccc2sc(N(CCCN(C)C)C(=O)CCS(=O)(=O)c3ccccc3)nc2c1C,-5%,39%,6.6µM*,7.1µM*,?,0
COc1ccc(-c2nc(C#N)c(N3CCCCC3)o2)cc1,-3%,19%,21%,-15%,-1%,-1
O=C(Cc1ccccc1)NC(c1ccco1)c1c(O)ccc2ccccc12 (centres undefined),-2%,?,5%,-20%[57.1 µM],?,13
COc1cc(N2CN=c3s/c(=C\c4ccccn4)c(=O)n3C2)cc(OC)c1OC,-3%,0%,4%,39%,-1%,37
O=c1c2c3c(sc2nc(N2CCNCC2)n1CCc1ccccc1)CCCCC3,-1%,31%,-16%,11%,-16%,-24
COc1ccc(CCNCC(O)Cn2c3ccccc3c3ccccc32)cc1OC (centres undefined),-2%,?,?,13%,11µM*,-64*
Cc1ccc(CNC(=O)C2CC3Cn4c(nc5ccccc54)C3N2C)o1 (centres undefined),4%,-21%,26%,35µM*,14%,2
COc1cc2c(cc1[N+](=O)[O-])-c1ccc([N+](=O)[O-])cc1C2,.,.,.,.,.,-68*
CC(C)c1cc(N2CCN(C(=O)c3ccco3)CC2)n2c(nc3ccccc32)c1C#N,3%,.,?,-19%,6%,-29
Cc1ccnc(NS(=O)(=O)c2ccc(NC(=O)C(C)(C)C)cc2)n1,1%,1.9µM*,48%,-4%,-3%,4
CN(c1ccccc1)S(=O)(=O)c1ccc(C(=O)Nc2nccs2)cc1,10%,.,?,-1%,10%,-7
O=C(NC1CC(=O)N(c2ccc3c(c2)OCCO3)C1)N1CCCCC1 (centres undefined),2%,2%,33%,5%,-8%,-27
CC1CCN(C(=O)c2ncn3c2C(=O)NC[C@@H]3C)CC1,.,.,.,.,.,-14
COc1cccc(/C=C/c2nc(C#N)c(NCCc3ccc(OC)c(OC)c3)o2)c1,.,.,.,4%,.,-9
Cc1nc(SCC(=O)c2cc3ccccc3oc2=O)c(C#N)c(-c2ccccc2)c1C(=O)Nc1ccccc1,22%,11%,-83%,-3%,?,-8
O=C(Nc1ccccc1N1CCCCC1)c1cc(S(=O)(=O)N2CCOCC2)ccc1F,1%,10µM*,0%,0%,?,-20
COc1ccc(S(=O)(=O)N2CCOCC2)cc1NC(=O)CCCOc1ccc(C(C)=O)cc1,.,.,.,.,.,79
COc1ccc(-c2csc(N(CCCN(C)C)C(=O)c3ccc(OC)c(OC)c3)n2)cc1,.,.,.,.,.,11
SMILES,SARS PLP yeast,Pf growth 48h,Pf growth 96h,Sm TGR block,HCV inhibitor,HCMV inh
CCOC(=O)c1c2c3c(c(Cl)ccc3[nH]c1=O)C(=O)c1ccccc1-2,-1%,6%[5.75 µM],13%,3%,-24%,-97*
CCOc1cccc(CN2CCN(CCc3ccccc3)C(CCO)C2)c1O (centres undefined),1%,?,17%,?,-12%,?
c1ccc2c(c1)CCN(Cc1nnnn1Cc1ccc3c(c1)OCO3)C2,3%,-12%,7%,-24%,-24%,-17
O=C(CSc1ncnc2sc3c(c12)CCCCC3)NCc1ccco1,-12%,-1%,.,32µM*,11µM*,-9
CCc1ccc(C(C(=O)NCc2ccc(F)cc2)N(C(=O)c2csnn2)C2CC2)cc1 (centres undefined),-1%,?,15%,6%,3%,-35
O=C(Nc1nc2ccccc2n1Cc1ccc(Cl)cc1)c1ccco1,-26%,12µM*,-20%,1%,-15%,-12
CCS(=O)(=O)c1nc2ccccc2n1CC(=O)N1CCCCC1,9%,-9%,10µM*,-3%,1%,-27
Cn1c(SCC(=O)NC2CC2)nnc1-c1cccs1,-7%,235%,4%,0%,9%,16
CC(C)NS(=O)(=O)c1ccc(OCC(=O)N2CCCC2)cc1,-1%,-18%,?,4%,20%,27
CCCCNC(=O)c1onc(CSc2ccccc2)c1C(=O)NCCCC,1%,?,12µM*,-1%,-29%,-8
O=C(CN1CCN(c2ncc(C(F)(F)F)cc2Cl)CC1)N1CCN(c2ncc(C(F)(F)F)cc2Cl)CC1,-16%,.,12µM*,9%,?,?
COc1ccc(Nc2nc(-c3ccncc3)nc3ccccc23)cc1,2%,.,1%,-12%,6.3µM*,-9
CCC(=O)N(CCC1(c2ccccc2OC)CCOC(C(C)C)C1)Cc1ccco1 (centres undefined),0%,10µM*,10µM*,-33%,-20%,4
Cc1ccc(C)c(/C(O)=C2/C(=O)C(=O)N(CCN3CCOCC3)C2c2ccc(C)o2)c1 (centres undefined),2%,-9%,13%,?,18%,4
COc1ccc2cc(CN(Cc3ccco3)C(=S)NCC3CCCO3)c(=O)[nH]c2c1 (centres undefined),1%,?,0%,-27%[57.1 µM],12%,?
Cc1ncoc1C(=O)Nc1ccccc1-c1ccccc1,2%,1%,?,1µM*,-5%,-20
O=C(Nc1sc2c(c1C(=O)c1ccccc1)CCCC2)c1cccnc1,-3%,0%,0.37µM*,-2%,?,64
Cc1cc(SCC(=O)N(C)CC(=O)Nc2ccc(F)cc2)nc2ccccc12,16%,10%,3%,-15%,?,-39
